Measured values published in PubChem BioAssay (Tox21).
Results filed as inconclusive are left out. Activity calls are given as the source filed them. Unless noted, the call rests on the fitted dose curve; in most records, active means well fitted curve in the direction sought with a large enough effect in the repeat runs; inconclusive means weak or mixed curves; inactive means no such curve, though single readings can be large; an effect the other way counts as inactive or inconclusive. Where a SMILES comes first, the peptide text is derived from it.

Key:
[1] = target: Peroxisome proliferator-activated receptor gamma (Homo sapiens) (UniProt P37231); experiment: qHTS assay to identify small molecule agonists of the peroxisome proliferator-activated receptor gamma (PPARg) signaling pathway (AID 743094; active means well fitted activation curve with a large enough effect in the signal ratio in the repeat runs, not every such curve was filed as active; the % refers to the signal ratio)
How it was run: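 Agonism was assessed in a beta-lactamase reporter system, HEK293H cells with a stably integrated UAS-bla construct under PPARg control; the 17 h treatment at 37C preceded a 1 h room-temperature FRET substrate read.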

[2] = target: Peroxisome proliferator-activated receptor gamma (Homo sapiens) (UniProt P37231); experiment: qHTS assay to identify small molecule antagonists of the peroxisome proliferator-activated receptor gamma (PPARg) signaling pathway (AID 743191; calls by dose curve; further: series mostly up to about 63 µM; nearly all actives have a fitted effect of over 30% in size)
How it was run: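 Beta-lactamase reporter under UAS control in HEK293H PPARg-bla cells; compound treatment 17 h at 37C. Read-out: fluorescence intensity after 1 h room-temperature incubation with LiveBLAzer B/G FRET substrate.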

[3] = qHTS assay to identify small molecule antagonists of the peroxisome proliferator-activated receptor gamma (PPARg) signaling pathway - cell viability counter screen (AID 743194); further: nearly all actives have a fitted effect of over 55% in size
How it was run: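 Viability was measured as CellTiter-Glo luminescence in GeneBLAzer PPARg UAS-bla HEK293H cells. These cells had been exposed 17 h at 37 C to compounds together with rosiglitazone at 50 nM final, with the beta-lactamase readout taken in the same wells.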

[4] = qHTS assay for small molecule agonists of the antioxidant response element (ARE) signaling pathway - cell viability counter screen (AID 743203; calls by dose curve; further: nearly all actives have a fitted effect of over 55% in size)
How it was run: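 ATP content via CellTiter-Glo luminescence served as the viability measure. Cells: ARE-bla HepG2, 2,000 per well. Exposure: 16 hrs, 37C/5% CO2.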

[5] = qHTS assay for small molecule activators of the heat shock response signaling pathway - cell viability counter screen (AID 743209); further: nearly all actives have a fitted effect of over 50% in size
How it was run: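 Compounds dissolved in DMSO were added to overnight-plated HSE-bla HeLa cells and left 5 h at 37 C. Cell viability was quantified by luminescence using CellTiter-Glo.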

[6] = qHTS assay for small molecule activators of the heat shock response signaling pathway (AID 743210; active means well fitted activation curve with a large enough effect in the signal ratio in the repeat runs, with a control signal flat, not every such curve was filed as active; the % refers to the signal ratio; further: series mostly up to about 63 µM)
How it was run: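 Compound exposure lasted 5 h at 37 C in HeLa cells carrying a heat-shock-element-driven beta-lactamase reporter. Read-out: fluorescence intensity after 2.5 h room-temperature loading with LiveBLAzer B/G FRET substrate.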

[7] = qHTS assay to identify small molecule agonists of the peroxisome proliferator-activated receptor delta (PPARd) signaling pathway - cell viability counter screen (AID 743211); further: nearly all actives have a fitted effect of over 55% in size
How it was run: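 PPARd-bla HEK293H cells (UAS-beta-lactamase reporter) were treated with compounds for 17 h at 37 C. Viability was then read in the same wells by CellTiter-Glo luminescence after 30 min at room temperature.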

[8] = qHTS assay to identify small molecule antagonists of the peroxisome proliferator-activated receptor delta (PPARd) signaling pathway - cell viability counter screen (AID 743213); further: nearly all actives have a fitted effect of over 50% in size
How it was run: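 Viability counter-screen, qHTS format: PPARd-bla HEK293H, L165041 300 nM final, 17 h compound exposure at 37 C, CellTiter-Glo luminescence after 30 min RT.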

[9] = target: Bile acid receptor (Homo sapiens) (UniProt Q96RI1); experiment: qHTS assay to identify small molecule antagonists of the farnesoid-X-receptor (FXR) signaling pathway (AID 743217; active means well fitted inhibition curve with a large enough effect in the signal ratio in the repeat runs, not every such curve was filed as active; the % refers to the signal ratio)
How it was run: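 Test compounds are pin-transferred onto FXR-bla HEK 293T cells, then chenodeoxycholic acid is added at 50 uM final. After 16 h at 37 °C, LiveBLAzer B/G substrate is applied for 2 h at room temperature and fluorescence read.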

[10] = qHTS assay to identify small molecule agonists of the farnesoid-X-receptor (FXR) signaling pathway - cell viability counter screen (AID 743218); further: nearly all actives have a fitted effect of over 45% in size
How it was run: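 Quantitative HTS counter screen measuring ATP-based viability via CellTiter-Glo luminescence in HEK 293T cells carrying a UAS-driven beta-lactamase reporter, after 16 h compound exposure at 37 C.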

[11] = target: Bile acid receptor (Homo sapiens) (UniProt Q96RI1); experiment: qHTS assay to identify small molecule agonists of the farnesoid-X-receptor (FXR) signaling pathway (AID 743220; active means well fitted activation curve with a large enough effect in the signal ratio in the repeat runs, not every such curve was filed as active; the % refers to the signal ratio)
How it was run: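 FXR-UAS-bla HEK 293T cells carrying a UAS-driven beta-lactamase reporter were plated for 5 h at 37C/5% CO2, then exposed to DMSO-dissolved Tox21 10K compounds for 16 h at 37C. A LiveBLAzer B/G FRET substrate was loaded for 2 h at room temperature before fluorescence reading.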

[12] = qHTS assay to identify small molecule antagonists of the farnesoid-X-receptor (FXR) signaling pathway - cell viability counter screen (AID 743221; active means well fitted cell-killing curve with a large enough effect in the repeat runs, not every such curve was filed as active; further: nearly all actives have a fitted effect of over 50% in size)
How it was run: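 FXR-UAS-bla HEK 293T cells were treated with test compounds plus chenodeoxycholic acid (50 uM final) for 16 h at 37 C. Cell viability in the same wells was then read as CellTiter-Glo luminescence after 30 min at room temperature.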

[13] = qHTS assay for small molecule agonists of the antioxidant response element (ARE) signaling pathway (AID 743202; active means well fitted activation curve with a large enough effect in the signal ratio in the repeat runs, not every such curve was filed as active; the % refers to the signal ratio)
How it was run: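 After 16 hours of compound treatment at 37 C, HepG2 cells with a stably integrated ARE-driven beta-lactamase reporter were loaded 2 hours at room temperature with LiveBLAzer B/G FRET substrate and fluorescence intensity measured.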

[14] = target: Peroxisome proliferator-activated receptor delta (Homo sapiens) (UniProt Q03181); experiment: qHTS assay to identify small molecule agonists of the peroxisome proliferator-activated receptor delta (PPARd) signaling pathway (AID 743212; calls by dose curve)
How it was run: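 Beta-lactamase reporter readout: a ratiometric FRET signal from the LiveBLAzer substrate after 2 h at room temperature. Compound exposure at 37 °C in PPARδ-bla HEK293H cells driven by an upstream activator sequence.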

[15] = target: Peroxisome proliferator-activated receptor delta (Homo sapiens) (UniProt Q03181); experiment: qHTS assay to identify small molecule antagonists of the peroxisome proliferator-activated receptor delta (PPARd) signaling pathway (AID 743215; active means well fitted inhibition curve with a large enough effect in the signal ratio in the repeat runs, not every such curve was filed as active; the % refers to the signal ratio;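 further: cells stimulated with agonist L165041 at 300 nM final during compound exposure; series mostly up to about 62 µM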)
How it was run: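 Here, a reporter line (HEK293H, beta-lactamase under a UAS) measures PPARd signaling. Compounds are tested against agonist L165041 at 300 nM final concentration over 17 h at 37 C, with fluorescence read after substrate.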

[16] = qHTS assay to identify small molecule agonists of the vitamin D receptor (VDR) signaling pathway - cell viability counter screen (AID 743224); further: series mostly up to about 63 µM; nearly all actives have a fitted effect of over 50% in size
How it was run: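 CellTiter-Glo viability readout on VDR-bla cells, measured after 16 h of compound treatment at 37C in the same wells.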

[17] = target: Vitamin D3 receptor (Homo sapiens) (UniProt P11473); experiment: qHTS assay to identify small molecule antagonists of the vitamin D receptor (VDR) signaling pathway (AID 743223; active means well fitted inhibition curve with a large enough effect in the signal ratio in the repeat runs, not every such curve was filed as active; the % refers to the signal ratio)
How it was run: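 VDR-bla cells were plated, incubated 4 h at 37C, then given compound and 1alpha,25-dihydroxyvitamin D3 (3 nM final). After 16 h at 37C, LiveBLAzer B/G FRET substrate was added for 2 h at room temperature and fluorescence read.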

[18] = target: Vitamin D3 receptor (Homo sapiens) (UniProt P11473); experiment: qHTS assay to identify small molecule agonists of the vitamin D receptor (VDR) signaling pathway (AID 743222; calls by dose curve)
How it was run: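 Tox21 cell reporter format: VDR-bla line, 16 h compound exposure in 5% CO2 at 37C, then fluorescence intensity after 2 h with LiveBLAzer B/G FRET substrate.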

[19] = qHTS assay to identify small molecule that activate the aryl hydrocarbon receptor (AhR) signaling pathway - cell viability counter screen (AID 743086);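 further: HepG2 liver cells carrying the AhR DRE luciferase reporter; series mostly up to about 70 µM; nearly all actives have a fitted effect of over 45% in size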
How it was run: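 Cytotoxicity counter screen: CellTiter-Fluor signal (30 min, 37 C) in 4000 HepG2 cells/well carrying the DRE-luciferase reporter, following 24 h compound exposure at 37 C.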
On the % scale 0 is the no-effect control and ±100 the full control effect.

Sequence of Vitamin D3 receptor (Homo sapiens) (P11473 whole entry, looked up): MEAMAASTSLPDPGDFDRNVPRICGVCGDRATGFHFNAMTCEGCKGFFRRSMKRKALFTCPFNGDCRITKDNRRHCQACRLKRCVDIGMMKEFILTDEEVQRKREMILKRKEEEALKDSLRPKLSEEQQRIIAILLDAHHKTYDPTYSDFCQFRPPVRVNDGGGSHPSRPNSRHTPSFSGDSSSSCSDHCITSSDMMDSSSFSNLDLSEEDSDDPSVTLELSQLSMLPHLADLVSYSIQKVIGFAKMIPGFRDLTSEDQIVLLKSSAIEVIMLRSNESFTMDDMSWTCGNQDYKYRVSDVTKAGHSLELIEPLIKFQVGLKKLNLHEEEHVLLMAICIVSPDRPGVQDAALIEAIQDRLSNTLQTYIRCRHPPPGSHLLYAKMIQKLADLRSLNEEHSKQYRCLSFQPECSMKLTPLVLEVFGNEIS
Sequence of Peroxisome proliferator-activated receptor gamma (Homo sapiens) (P37231 whole entry, looked up): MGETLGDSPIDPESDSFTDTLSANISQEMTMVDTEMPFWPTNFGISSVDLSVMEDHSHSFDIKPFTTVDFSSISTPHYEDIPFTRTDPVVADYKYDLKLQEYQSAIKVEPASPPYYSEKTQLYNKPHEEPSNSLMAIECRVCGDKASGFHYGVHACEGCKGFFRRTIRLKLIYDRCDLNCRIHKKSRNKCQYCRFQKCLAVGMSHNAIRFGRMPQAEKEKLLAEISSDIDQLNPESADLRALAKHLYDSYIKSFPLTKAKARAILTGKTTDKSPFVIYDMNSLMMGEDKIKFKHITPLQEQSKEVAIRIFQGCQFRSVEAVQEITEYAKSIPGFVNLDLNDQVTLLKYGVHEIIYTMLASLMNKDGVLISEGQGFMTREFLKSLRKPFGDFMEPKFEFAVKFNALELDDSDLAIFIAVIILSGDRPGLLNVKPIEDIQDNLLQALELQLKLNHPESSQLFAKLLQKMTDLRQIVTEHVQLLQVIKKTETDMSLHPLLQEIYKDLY
Sequence of Peroxisome proliferator-activated receptor delta (Homo sapiens) (Q03181 whole entry, looked up): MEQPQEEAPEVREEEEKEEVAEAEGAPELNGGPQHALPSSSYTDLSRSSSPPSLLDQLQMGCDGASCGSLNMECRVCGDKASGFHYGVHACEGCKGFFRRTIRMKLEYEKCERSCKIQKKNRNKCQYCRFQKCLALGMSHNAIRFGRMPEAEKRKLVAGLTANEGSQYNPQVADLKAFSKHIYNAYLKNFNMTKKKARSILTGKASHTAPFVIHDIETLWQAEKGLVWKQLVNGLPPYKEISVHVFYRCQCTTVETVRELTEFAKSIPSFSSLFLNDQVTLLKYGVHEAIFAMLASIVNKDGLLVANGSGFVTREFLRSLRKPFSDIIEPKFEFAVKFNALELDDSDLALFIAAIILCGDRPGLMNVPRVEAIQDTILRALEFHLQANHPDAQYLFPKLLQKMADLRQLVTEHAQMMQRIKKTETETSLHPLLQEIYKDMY
Sequence of Bile acid receptor (Homo sapiens) (Q96RI1 whole entry, looked up): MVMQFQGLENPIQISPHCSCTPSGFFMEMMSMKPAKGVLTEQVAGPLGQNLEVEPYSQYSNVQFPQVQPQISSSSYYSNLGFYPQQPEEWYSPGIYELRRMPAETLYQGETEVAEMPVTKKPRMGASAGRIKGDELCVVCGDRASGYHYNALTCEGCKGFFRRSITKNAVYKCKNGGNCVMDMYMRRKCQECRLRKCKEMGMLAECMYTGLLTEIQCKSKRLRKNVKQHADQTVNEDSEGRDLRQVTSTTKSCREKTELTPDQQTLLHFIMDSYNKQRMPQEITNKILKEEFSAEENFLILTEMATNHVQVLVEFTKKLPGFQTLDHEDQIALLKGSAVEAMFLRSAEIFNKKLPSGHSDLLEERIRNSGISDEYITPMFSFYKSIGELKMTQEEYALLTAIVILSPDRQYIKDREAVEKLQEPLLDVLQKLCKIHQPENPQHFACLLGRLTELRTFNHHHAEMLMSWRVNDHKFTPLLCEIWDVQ

CCC(=O)c1c(O)cc(O)cc1O
inactive: Potency [1] | outcome [2] | outcome [3] | outcome [4] | Potency [5] | outcome [6] | outcome [7] | outcome [8] | outcome [9] | outcome [10] | outcome [11] | outcome [12]

CC(C)C[C@@H]1[C@H](c2ccccc2)OC(=O)N1CCCN1CCCCCC1
inactive: outcome [2] | outcome [3] | Potency [13] | outcome [4] | Potency [5] | outcome [14] | outcome [8] | outcome [15] | outcome [10] | outcome [12] | outcome [16]

O=C1NC(c2ccccc2)(c2ccccc2)C(=O)N1COP(=O)(O)O
inactive: outcome [2] | outcome [3] | Potency [13] | outcome [4] | Potency [5] | outcome [6] | outcome [7] | outcome [8] | outcome [11] | outcome [12] | outcome [17] | outcome [16]

C/C(=C1\CCOC(=O)S1)N(C=O)Cc1cnc(C)nc1N
inactive: Potency [13] | outcome [4] | Potency [5] | outcome [6] | outcome [14] | outcome [8] | outcome [15] | outcome [11] | outcome [12] | outcome [18] | outcome [16]

Fc1ccccc1
inactive: Potency [19] | outcome [3] | outcome [4] | Potency [5] | outcome [6] | outcome [7] | outcome [14] | outcome [12] | outcome [18]

[O-][n+]1cccc(/C(Cl)=N/OC[C@@H](O)CN2CCCCC2)c1
inactive: outcome [3] | Potency [13] | outcome [4] | Potency [5] | outcome [6] | outcome [7] | outcome [14] | outcome [8] | outcome [15] | outcome [10] | outcome [12] | outcome [16]

COCCc1ccccn1
inactive: outcome [2] | outcome [3] | Potency [13] | outcome [4] | outcome [6] | outcome [7] | outcome [14] | outcome [8] | outcome [15] | outcome [10] | outcome [12] | outcome [16]

Cc1ccnc(N)c1
inactive: Potency [1] | outcome [2] | outcome [3] | Potency [13] | outcome [4] | Potency [5] | outcome [6] | outcome [7] | outcome [14] | outcome [8] | outcome [15] | outcome [11] | outcome [12]

CC12CCC(C1)C(C)(C)C2O (stereo not drawn)
inactive: Potency [19] | Potency [1] | outcome [2] | outcome [4] | Potency [5] | outcome [7] | outcome [14] | outcome [8] | outcome [15] | outcome [10] | outcome [11] | outcome [18] | outcome [17]

CCOc1ccccc1OCC1CNCCO1 (stereo not drawn)
inactive: outcome [2] | outcome [3] | Potency [13] | outcome [4] | Potency [5] | outcome [6] | outcome [7] | outcome [14] | outcome [8] | outcome [10] | outcome [12] | outcome [18]

CC(=O)N[C@@H](CO)C(=O)N[C@@H](CC(=O)O)C(=O)N[C@@H](CCCCN)C(=O)N1CCC[C@H]1C(=O)O (Ac-SDKP-OH)
inactive: outcome [2] | Potency [13] | outcome [4] | Potency [5] | outcome [6] | outcome [7] | outcome [14] | outcome [8] | outcome [15] | outcome [9] | outcome [10] | outcome [11] | outcome [12] | outcome [18] | outcome [16]

CN(C)CC/C=C1/c2ccccc2COc2ccc(CC(=O)O)cc21
inactive: outcome [3] | Potency [13] | outcome [4] | outcome [6] | outcome [7] | outcome [10] | outcome [12] | outcome [16]

O=C1c2ccccc2C(=O)c2cc(Cl)ccc21
inactive: viability change, negative = cytotoxic [19] 10.5% [at 8.47 µM] | activation [1] 0.384% [at 7.08 µM] | activation [13] -9.26% [at 8.36 µM] | viability change, negative = cytotoxic [4] -3.86% [at 8.36 µM] | activity change, negative = cytotoxicity [5] 2.51% [at 5.95 µM] | activation [6] -0.0238% [at 5.95 µM] | activity change, negative = cytotoxicity [7] -0.0176% [at 5.95 µM] | activation [14] -1.6% [at 5.95 µM] | viability change, negative = cytotoxic [8] 3.97% [at 6.26 µM] | ratio activity, negative = inhibition [15] 5.48% [at 6.26 µM] | activity change, negative = inhibition [9] -1.25% [at 5.95 µM] | viability change, negative = cytotoxic [10] -3.87% [at 5.95 µM] | activation [11] 0.306% [at 5.95 µM] | activity change, negative = cytotoxicity [12] -3.54% [at 5.95 µM] | activation [18] -5.27% [at 6.01 µM] | activity change, negative = inhibition [17] -12.7% [at 6.95 µM] | activity change, negative = cytotoxicity [16] -4.49% [at 5.95 µM]

CCn1cc(C(=O)O)c(=O)c2cnc(N3CCCC3)nc21
inactive: Potency [19] | activity change, negative = cytotoxicity [3] -3.06% [at 13.2 µM] | activation [13] -1.91% [at 8.36 µM] | viability change, negative = cytotoxic [4] 0.125% [at 8.36 µM] | activity change, negative = cytotoxicity [5] 1.32% [at 13.2 µM] | activation [6] -0.943% [at 13.2 µM] | activity change, negative = cytotoxicity [7] 3.01% [at 13.2 µM] | activation [14] -4.9% [at 13.2 µM] | viability change, negative = cytotoxic [8] -17.7% [at 13.7 µM] | ratio activity, negative = inhibition [15] -14.6% [at 13.7 µM] | activity change, negative = inhibition [9] 6.21% [at 13.2 µM] | activation [11] -0.921% [at 13.2 µM] | activity change, negative = cytotoxicity [12] -0.638% [at 13.2 µM] | activity change, negative = cytotoxicity [16] 7.07% [at 13.2 µM]

O=C1OCCO1
inactive: Potency [19] | Potency [1] | outcome [2] | outcome [4] | outcome [6] | outcome [7] | outcome [14] | outcome [15] | outcome [9] | outcome [11] | outcome [12] | outcome [16]

COc1cc2c(cc1OC)C(=O)C(CC1CCN(Cc3ccccc3)CC1)C2 (stereo not drawn)
inactive: Potency [19] | Potency [1] | outcome [3] | outcome [4] | Potency [5] | outcome [6] | outcome [7] | outcome [14] | outcome [8] | outcome [15] | outcome [10] | outcome [11] | outcome [12] | outcome [16]

CC(C)NC(=O)c1ccc(C=O)cc1
inactive: outcome [4] | Potency [5] | outcome [6] | outcome [7] | outcome [14] | outcome [8] | outcome [15] | outcome [10] | outcome [12] | outcome [18] | outcome [16]
